# Screening results as filed in PubChem BioAssay.
# hgDAF12 agonist: activates the H. glycines DAF-12 receptor ligand-binding domain; HEK293 GAL4-hgDAF12 UAS-luciferase reporter, agonist luminescence; normalized to butyrate control; 370,000 tested, 1.8% active; activation, % at 6.8 µM; AID 687014;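 active means activation above a cutoff set at the mean of all screened compounds plus 3 SD, cut at about 10% in these data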;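 further: 0% = DMSO wells and 100% = sodium butyrate wells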
# DAX1 inh-1: DAX1 (NR0B1) inhibition, primary screen; 370,000 tested, 1.1% active; inhibition, % at 6.8 µM; HEK293T StAR-luciferase reporter, SF-1/DAX-1 repression relief;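 active means inhibition above the mean over all tested compounds plus 3 SD, cut at about 3.6% in these data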;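 further: 0% = DAX-1 cells with DMSO and 100% = cells lacking DAX-1 with DMSO; higher inhibition means more luminescence from relief of DAX-1 repression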
# hcDAF12 agonist: H. contortus DAF-12 activation, primary screen; HEK293 hcDAF-12 lit1-tk-luc reporter, luminescence; 0% DMSO, 100% Δ7-dafachronic acid; activation, % at 6.8 µM; 370,000 tested, 1.4% active;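 active means activation above the mean of all tested compounds plus 3 SD, cut at about 5.5% in these data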;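 further: 100% = response to 3 µM Δ7-dafachronic acid high control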
# ssDAF-12 act: S. stercoralis DAF-12 activation, primary screen. AID 652126. 370,000 tested, 1% active. HEK293 ssDAF-12/GRIP1 lit1-tk-luc reporter, luminescence; % of 3 µM dafachronic acid response. activation, % at 6.8 µM;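 active means activation above the mean over all tested compounds plus 3 SD, cut at about 0.9% in these data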;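 further: 0% = DMSO-only wells and 100% = 3 µM delta7-dafachronic acid wells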
# DAX1 inh-2: inhibitors of human orphan nuclear receptor DAX1 (NR0B1). P51843. HEK293 Gal4-DAX1 luciferase reporter, luminescence. inhibition, % at 6.75 µM. 340,000 tested, 0.99% active;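 active means inhibition above the mean over all tested compounds plus 3 SD, cut at about 4.2% in these data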;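 further: 0% = DAX1-transfected cells with DMSO and 100% = empty-vector control cells with DMSO; inhibition shows as a rise in luminescence from relieved DAX1 repression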
# hgDAF12 ag: hgDAF-12 agonism, confirmation assay; activation, % at 6.8 µM; 3,300 tested, 80% active; HEK293 GAL4-hgDAF12 luciferase reporter, agonist mode; percent of butyrate response; AID 743050; shares compounds with hgDAF12 agonist;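 active means mean activation over triplicate wells above the hit cutoff derived from the earlier primary screen, cut at about 11% in these data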;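 further: 0% = DMSO low control and 100% = 2 mM sodium butyrate high control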
# LXR ag 2: counter-screen for DAF-12 agonists: agonists of human LXR-beta; shares compounds with hgDAF12 agonist; 3,300 tested, under 10 active; HEK293 Gal4-LXR luciferase reporter, 24 h; activation, % at 6.8 µM;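 active means mean activation of the triplicate above a set limit carried over from the primary screen, none filed active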
# Target sequence (P55055 whole entry, looked up, the tested form may be a part): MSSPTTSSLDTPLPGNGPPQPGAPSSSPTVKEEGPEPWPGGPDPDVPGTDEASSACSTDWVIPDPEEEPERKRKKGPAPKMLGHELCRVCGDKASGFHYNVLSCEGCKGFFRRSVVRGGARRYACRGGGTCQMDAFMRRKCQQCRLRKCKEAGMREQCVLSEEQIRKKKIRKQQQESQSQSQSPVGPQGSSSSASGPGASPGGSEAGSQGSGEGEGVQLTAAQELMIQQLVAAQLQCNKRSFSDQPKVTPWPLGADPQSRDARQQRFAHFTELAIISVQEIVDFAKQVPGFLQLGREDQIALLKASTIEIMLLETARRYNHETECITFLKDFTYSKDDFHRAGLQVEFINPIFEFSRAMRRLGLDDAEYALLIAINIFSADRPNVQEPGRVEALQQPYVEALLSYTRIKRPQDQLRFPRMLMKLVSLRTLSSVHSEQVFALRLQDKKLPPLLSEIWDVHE
# Starred values were filed as active, the others as inactive; . = no result given. In the library only some 4.1% were active in any assay of this set; here they are far more common.
SMILES,hgDAF12 agonist,DAX1 inh-1,hcDAF12 agonist,ssDAF-12 act,DAX1 inh-2,hgDAF12 ag,LXR ag 2
Cc1ccc(/C=C/C(=O)N2CCCC(C)C2)cc1 (stereo unspecified),15*,4.4*,3,1.2*,0,14*,1
Cc1cccc(-c2cnc3cccnn23)c1,7,2,-2,-1,.,.,.
Cc1ccc(O)c(NC(=S)NC(=O)/C=C/c2ccccc2)c1,-1,0,0,-1,1,.,.
O=C1c2ccccc2-c2nnc(-c3ccc(F)cc3)cc21,15*,2,6.0*,1.4*,7.1*,11*,1
Cc1cc(NO)nc(-c2ccc(Br)cc2)n1,13*,0,4,0,2,19*,1
O=C(N1CCOCC1)N1CCN(c2nc(-c3ccccc3)cs2)CC1,2,0,0,-1,1,.,.
O=C(NN=Cc1ccc2c(c1)OCO2)c1ccncc1,-1,1,0,-1,1,.,.
COCCCNC(=O)C[C@H]1C[C@@]2(C(=O)OC)C(=C[C@H](C(C)C)O[C@@H]2C2CC2)N(Cc2ccc3c(c2)OCO3)C1=O,-2,-1,-1,-1,.,.,.
CC1CCc2c(sc(NC(=O)C3CCCO3)c2C#N)C1 (stereo unspecified),20*,3,1,-1,2,10*,1
Cc1ccc(NC(=O)c2cc(-c3cccc(O)c3)on2)cc1C,14*,3,1,1.0*,2,14*,0
CN1C(=O)c2cc(NC(=O)Nc3ccccc3)ccc2OC[C@H]2O[C@@H](CC(=O)NCC(F)(F)F)CC[C@@H]21,-1,1,2,-2,.,.,.
Cc1c(/C=N\NC(=O)c2cccc(F)c2)cnn1C,15*,1,4,-1,4,4,0
O=C(NCCCN1CCOCC1)C(=O)N/N=C/c1ccc(F)cc1,1,0,1,-2,-1,.,.
CCOC(=O)[C@@]12CN(C(=O)OC(C)(C)C)CC=C1N(Cc1ccc(OC)cc1)C(=O)[C@H]2CC(=O)N1CCOCC1,0,-1,0,-1,.,.,.
O=C(Nc1cccc(Cl)c1)OCCOC(=O)Nc1cccc(Cl)c1,3,0,-1,-1,-1,.,.
COc1ccc(C=C(C(=O)c2ccccc2)C(=O)c2ccccc2)cc1,14*,2,1,-1,.,11*,0
CCCOc1ccc(-c2nc(CSCC(=O)NC3CC3)c(C)o2)cc1,-1,.,-2,-2,.,.,.
O=C(COc1ccc(Br)cc1Cl)NC(=S)N1CCc2ccccc21,13*,1,6.2*,1.0*,-1,4,0
CCOC(=O)c1sc(=NC(=O)c2cc(OC)c(OC)c(OC)c2)n(C)c1C,-1,0,0,-1,0,.,.
Fc1ccccc1NC(=S)N/N=C/c1ccccc1Br,16*,4.3*,4,1,1,12*,1
CNS(=O)(=O)c1ccc(NC(=O)c2ccccn2)cc1,14*,1,3,0,1,9,0
O=C(CN(C(=O)CNS(=O)(=O)c1ccccc1)c1ccc2c(c1)OCCO2)NCc1ccco1,15*,0,-1,-1,2,1,0
O=C(C=C1SCCS1)/C=C/c1ccco1,15*,3.7*,4,0,0,14*,1
Cc1nc2ccccc2nc(C)c1=NOCc1cccc(F)c1,14*,3,3,0,0,-4,0
Cc1ccc2nc(-c3ccccc3)cn2c1,-7,-1,-2,-2,-6,.,.
SMILES,hgDAF12 agonist,DAX1 inh-1,hcDAF12 agonist,ssDAF-12 act,DAX1 inh-2,hgDAF12 ag,LXR ag 2
COc1ccc(C(=O)Nc2nc3ccccc3s2)cc1OC,19*,3,3,0,2,14*,1
Nc1ccc(-c2nc3ncccc3o2)c(Cl)c1,18*,3,6.0*,0,5.6*,16*,1
O=C(CCCc1ccncc1)c1ccccc1,13*,1,1,0,3,9,0
Cc1ccc(/C=C/C2=NN(C)C(=O)CC2)cc1,14*,3,3,0,1,15*,1
COCCCNC(=O)C[C@H]1C[C@@]2(C(=O)OC)C(=C[C@H](C(C)C)O[C@@H]2C2CC2)N(Cc2ccccc2)C1=O,0,1,0,-1,.,.,.
COc1ccc(C(=O)c2c(O)cc(-c3ccc(OC)cc3)oc2=O)cc1,2,-1,-3,-1,1,.,.
O=C(Nc1ccccc1)N1c2ccccc2SC1c1ccco1 (stereo unspecified),-3,-2,-1,-1,.,.,.
O=C(CSc1nnc(-c2ccccc2)n1Cc1ccco1)Nc1ccc(Oc2ccccc2)cc1,1,-2,-4,-2,.,.,.
C=CCN1C(=O)[C@H](CC(=O)NCCC(C)C)[C@@]2(C(=O)OCC)CCCC=C12,-2,0,0,0,.,.,.
C[C@H]1[C@@H](NC(=O)C2CCCCC2)CC[C@@]23CCCN2C(=O)CCC[C@@H]13,-1,.,-1,-2,.,.,.
CCCCN1CCc2c([nH]c3ccc(C)cc23)C1=O,15*,3.9*,4,1,2,9,0
Cc1cc(/C=C2\SC(=S)NC2=O)c(C)n1-c1ccc(O)cc1,14*,3,4,0,0,9,1
CCC(/C=N/NC(=O)c1ccccc1F)CC,18*,2,1,-1,5.3*,1,0
O=C(Nc1cccc2nsnc12)c1cccs1,10,0,1,-1,3,.,.
COC(=O)C1CN(Cc2cn(Cc3ccc(C)cc3)nn2)CCS(=O)(=O)N1Cc1ccc(F)cc1 (stereo unspecified),-4,-1,-3,-2,.,.,.
CCCc1nc2c3ccccc3ccn2c1Cc1ccccc1OC,6,0,3,0,.,.,.
CCCC(CCC)=NNC(=O)c1ccccc1F,16*,3,2,0,3,4,0
CC1CCC(NC(=O)c2nn(C)c(=O)c3ccccc23)CC1 (stereo unspecified),-3,-1,-2,-1,0,.,.
COc1ccc(C2CC(c3ccc4ccccc4c3)=NN2C(=O)CN2CCC(C(N)=O)CC2)cc1 (stereo unspecified),13*,3,3,-1,3,5,0
COC(=O)C12C=C3CC(c4ccc(OC)cc4)=C3C(=O)N1Cc1[nH]c3ccccc3c1C2 (stereo unspecified),-2,-1,1,-1,.,.,.
COc1cccc(/C=N/n2cnc3ccccc32)c1OC,14*,3,4,0,2,14*,1
